We go through 30 molecules from ChEMBL document CHEMBL3988442, “University of Dundee, Small-Polar-MMV Screening Library” (2021).

Each structure is given as a SMILES string. Among all 48,000 compounds or so, about 13,000 (27%) showed an effect of 50% or more. Some of the results follow.

In the experiment the test system is Wolbachia pipientis. In words: Anti-Wolbachia Cell-Based Screen. Format: functional. Details: scale not given: in the data most compounds retested in dose-response had high values. The following applies: 5 µM.
As to `CC(C)[C@@H]1CN(C(=O)CN(C)Cc2ccc(F)cc2)C[C@H]1C(=O)O`, the “Percent Effect” value is -17.02%.

Take `CCc1cnc(CN(C(C)=O)C2CCN(CCc3cnn(C)c3)C2)o1` (stereo not given): the “Percent Effect” value was 11.37%.

For the molecule `CC(C)(C)NC(=O)CN1CCN(C(=O)Nc2ccc(F)cc2F)CC1`, the “Percent Effect” value is on record as 10.15%.

`CC(C)COC(C)C(=O)NCc1ccccc1` (stereo not given): the “Percent Effect” value amounted to 129.5%.

On to `O=C(c1ccco1)N1CC[C@@H]2O[C@@H](COCC3CCOCC3)CC[C@@H]21`, for which the “Percent Effect” value is recorded as -0.1018%.

`CC(C)N1CCC(C(=O)N2CCC(c3ccc(F)cc3)C2)CC1` (stereo not given): the “Percent Effect” value is listed as 11.91%.

For the molecule `CSc1nnc(CNC(=O)Nc2ccccc2F)n1C`, the “Percent Effect” value was found to be 133%.

In the case of `CC(C)N(Cc1ccc(C(F)(F)F)nc1)Cc1cnn(C)c1`, the “Percent Effect” value is given as 15.8%.

Turning to `COc1ccccc1CN1CCCCC1c1n[nH]cc1-c1cc(C)no1.Cl` (stereo not given), the “Percent Effect” value was 107.2%.

Turning to `CCn1cc(NC(=O)C2CCN(Cc3ccccc3C#N)CC2)cn1`, the “Percent Effect” value came out at 4.672%.

On to `CC(=O)NCC(=O)N1Cc2nccn2CC(CN(C)C(C)C)C1.O=C(O)C(F)(F)F` (stereo not given), for which the “Percent Effect” value was found to be -7.594%.

In the case of `Cc1ccc(CN2CC(C(=O)Nc3ccccc3)C3(CCOCC3)C2)o1.O=C(O)C(F)(F)F` (stereo not given), the “Percent Effect” value is 17.76%.

`CC1(c2ccccc2)CCCN(Cc2nnc(-c3cccnc3)o2)C1` (stereo not given): the “Percent Effect” value is -17.9%.

As to `Cc1ccc(Cl)cc1-n1nnnc1C1(N2CCCC2)CCCC1`, the “Percent Effect” value amounted to -26.05%.

`Cc1noc(C)c1C(=O)NCC(C)N1CCc2ccccc21` (stereo not given): the “Percent Effect” value stood at 136.7%.

Regarding `CCN1CCN(c2ccc(F)cc2C(C)NCc2ccncc2)CC1` (stereo not given), the “Percent Effect” value was 0.6189%.

Turning to `CCC1c2cccn2CCN1S(=O)(=O)N1CCOCC1` (stereo not given), the “Percent Effect” value was 79.2%.

With `N#Cc1cccnc1N1CCCC(CO)(CCOc2ccccc2)C1` (stereo not given), the “Percent Effect” value came out at 0.3876%.

Consider `CCc1c(C(=O)N2CCN(C)[C@@H]3CS(=O)(=O)C[C@@H]32)[nH]c2ccccc12`, for which the “Percent Effect” value is reported as -4.01%.

With `Cn1cc(C[C@H]2[C@H](N3CCOCC3)CCN2C(=O)c2ccoc2)cn1`, the “Percent Effect” value is on record as -12.72%.

As to `COCc1cnc2n1CCN(C(=O)c1cc3cc(Cl)ccc3o1)C2C` (stereo not given), the “Percent Effect” value is on record as 1.755%.

`CN1C(=O)CO[C@H](c2ccc(NC(=O)NC(C)(C)C)cc2)[C@H]1CO`: the “Percent Effect” value is recorded as -13.32%.

Regarding `CN(C)C(=O)N1CCN(C(=O)CCc2ccccc2)[C@H]2CS(=O)(=O)C[C@H]21`, the “Percent Effect” value was -4.375%.

With `Cc1cnn(C2CCCN(C(=O)c3ccc(-n4cccn4)nc3)C2)c1` (stereo not given), the “Percent Effect” value stood at 95.03%.

On to `Cc1cccc2c1nc1n2[C@@H](CNC(=O)CCC(=O)O)COC1`, for which the “Percent Effect” value is reported as -14.2%.

In the case of `Cn1cc(CCNC(=O)N2CCCC(c3nncn3C)C2)cn1` (stereo not given), the “Percent Effect” value is 107%.

Consider `CN1CCc2c(c(COc3cncnc3)nn2CC2CC2)C1.O=C(O)C(F)(F)F`, for which the “Percent Effect” value is -14.06%.

As for `CS(=O)(=O)N1CCOCC12CCN(c1nncs1)CC2`, the “Percent Effect” value was 4.354%.

Consider `OCCNc1nccc(-c2c[nH]nc2-c2ccncc2)n1`, for which the “Percent Effect” value turned out to be 131%.

Take `CSc1sc(NC(=O)C2CCCN(C(N)=O)C2)nc1C` (stereo not given): the “Percent Effect” value was determined as -0.4613%.
